Most compounds without a hit are left out; they make up all but 2.1% or so of the library.
MsrA inh = inhibits bovine methionine sulfoxide reductase A; purified bovine MsrA, absorbance read-out; inhibition, % at 15.5 µM; 0.75% of 360,000 active; AID 651718; in the data active = inhibition above about 4.5%;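 also: 0% = vehicle wells with enzyme and 100% = reference inhibitor wells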
bovine MsrA act = bovine methionine sulfoxide reductase A activation; purified bovine MsrA, absorbance read-out; activation, % at 10.6 µM; 0.3% of 360,000 active; AID 602163; in the data active = activation above about 7.5%;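 also: 0% = vehicle and 100% = reference activator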
ABCB6 inh 2 = inhibitors of human ABC transporter ABCB6; Q9NP58; K562-ABCB6 porphyrin accumulation, flow cytometry, 1 h; active compounds read low; fluorescence ratio to DMSO, % at 10 µM; 0.19% of 360,000 active;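 active = fluorescence ratio to DMSO below 75%, the collection mean minus 3 SD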;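 also: signal is porphyrin accumulated inside mitochondria; 100% equals median channel fluorescence of DMSO control wells; lower ratio means ABCB6 inhibition with less porphyrin fluorescence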
Target sequence (Q9NP58 whole entry, looked up): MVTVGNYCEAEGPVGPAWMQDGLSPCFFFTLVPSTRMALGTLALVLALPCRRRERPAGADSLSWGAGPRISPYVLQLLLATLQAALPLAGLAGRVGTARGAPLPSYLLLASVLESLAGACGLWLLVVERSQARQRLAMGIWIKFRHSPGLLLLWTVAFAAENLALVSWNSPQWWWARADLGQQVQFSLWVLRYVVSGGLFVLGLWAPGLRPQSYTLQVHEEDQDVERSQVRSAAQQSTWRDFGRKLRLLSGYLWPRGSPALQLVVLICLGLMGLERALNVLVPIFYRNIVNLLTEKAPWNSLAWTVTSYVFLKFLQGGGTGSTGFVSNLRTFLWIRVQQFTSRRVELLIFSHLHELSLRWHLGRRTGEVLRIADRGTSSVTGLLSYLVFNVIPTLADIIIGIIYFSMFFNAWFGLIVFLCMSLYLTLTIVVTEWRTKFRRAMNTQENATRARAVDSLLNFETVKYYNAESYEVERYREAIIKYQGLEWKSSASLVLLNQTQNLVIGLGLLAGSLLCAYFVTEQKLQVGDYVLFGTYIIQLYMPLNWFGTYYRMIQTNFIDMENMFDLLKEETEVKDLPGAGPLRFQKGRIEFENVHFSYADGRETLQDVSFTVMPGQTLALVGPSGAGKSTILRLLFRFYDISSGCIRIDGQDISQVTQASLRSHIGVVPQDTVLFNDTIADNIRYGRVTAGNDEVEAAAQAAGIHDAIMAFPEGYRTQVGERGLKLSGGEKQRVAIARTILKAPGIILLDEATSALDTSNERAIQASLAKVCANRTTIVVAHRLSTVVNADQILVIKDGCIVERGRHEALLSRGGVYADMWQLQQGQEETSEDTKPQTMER
SMARCA2 activ = activators of SMARCA2 function; MG213 cells, MMTV-luciferase reporter, dexamethasone, overnight; 1% of 370,000 active; activation, % at 9.1 µM; in the data active = activation above about 7.8%;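 also: 0% = vehicle wells and 100% = reference activator wells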
ABCB6 blocker 1 = human ABCB6 transporter inhibition | shares compounds with ABCB6 inh 2 | K562-ABCB6 porphyrin accumulation, flow cytometry, 1 h; active compounds read low | ratio response (% of DMSO), % at 10 µM | 700 tested, under 10 active | AID 602430;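 active = repeat-averaged ratio response below 75% of DMSO, the collection mean minus 3 SD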;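 also: median porphyrin fluorescence at 575 nm with 488 nm excitation from mitochondria; lower ratio means less porphyrin signal so ABCB6 inhibition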
* = called active by the depositor; x = no result shown.

SMILES	MsrA inh	bovine MsrA act	ABCB6 inh 2	SMARCA2 activ	ABCB6 blocker 1
Cc1cc2c(c(=O)o1)[C@@]1(C(=O)N(C)c3ccccc31)C1=C(CCCC1=O)O2	0.2	x	x	-1.0	x
c1ccc(OCCNc2ccn3nc(-c4ccc(OCCN5CCOCC5)cc4)cc3n2)cc1	1.2	-2.2	74.0*	-2.0	100.0
O=C(NCc1ccc2c(c1)OCO2)c1ccc(Cl)c(S(=O)(=O)N2CCOCC2)c1	-0.5	-4.1	53.0*	2.4	101.0
O[C@@H]1[C@@H](O)[C@H](n2c3ccc(Cl)cc3c3ccc4c5cc(Cl)ccc5[nH]c4c32)OC[C@H]1O	x	x	x	-6.1	x
COc1ccc(-n2nc(C(=O)NCC3CCCO3)c3ccccc3c2=O)cc1 (centres undefined)	-0.3	-2.3	16.0*	-0.2	99.0
N#Cc1cn(-c2ccccc2)nc1-c1ccc2c(c1)OCCO2	0.4	0.1	86.0	0.2	x
COc1cccc(NC(=O)Cn2c(CCC(=O)O)ccc2-c2ccc(C)cc2)c1	3.2	-2.9	101.0	-4.3	x
CCOC(=O)[C@@H]1[C@H]2COc3cc(OC)ccc3[C@H]2N2C(=O)N(c3cccc(F)c3)C(=O)[C@@]12C	-0.6	-1.9	73.0*	0.1	99.0
CCCCNc1oc(-c2ccc(OC)cc2)nc1S(=O)(=O)c1ccccc1	0.6	-2.2	69.0*	-2.3	99.0
Cc1ccc(F)c(S(=O)(=O)NC(=O)C2(C)CCN2C(=O)Cc2cccc3ccccc23)c1 (centres undefined)	1.9	-2.9	85.0	-3.0	97.0
CC1C(=O)Nc2ccccc2N1C(=O)C1CC1 (centres undefined)	1.1	2.0	72.0*	0.0	100.0
CC(=O)NC(Cc1ccc2c(c1)OCO2)C(=O)N1CCCN(C(C)=O)CC1 (centres undefined)	x	x	x	-7.9	x
CCOc1cc(/C=C\c2nc(O)c([N+](=O)[O-])c(=O)[nH]2)ccc1OC(C)C	1.1	-3.9	92.0	1.2	x
Cc1cccc(C)c1OCC(=O)Nc1cccc(C(=O)O)c1	0.6	-3.6	104.0	7.9*	x
O=C(CSc1nnc(Cc2cccs2)n1-c1ccc(Cl)cc1)Nc1ccc(OCc2ccccc2)cc1	x	x	x	-5.3	x
CC(C)CN1C(=O)[C@@]2(CC(=O)N(C)C2c2ccccc2)c2cc(-n3cc(CN(C)C)nn3)ccc21 (some centres undefined)	x	x	x	-0.1	x
Cc1nnc(SCCn2c(Br)nc3c2c(=O)[nH]c(=O)n3C)s1	-1.3	0.0	102.0	0.1	x
CN(c1c2c(nc3ncnn13)CCCC2)C1CCCCC1	x	x	x	6.8	x
Cn1c(CN2CCOCC2)c(C#N)c2ccccc21	-0.2	-2.5	60.0*	0.6	100.0
Cc1cccc(S(=O)(=O)NC(=O)C2(C)CCN2C(=O)Cc2ccc(Cl)cc2Cl)c1 (centres undefined)	-0.1	0.2	104.0	0.3	101.0
CCNC(=S)NNC(=O)CSc1nnc(-c2ccccc2)n1-c1ccc(Cl)cc1	x	x	x	-1.9	x
CCCOc1ccc(C(CC(=O)O)NC(=O)c2ccc3c(c2)OCO3)cc1 (centres undefined)	-1.1	-2.4	57.0*	1.2	101.0
CCCC(=O)OCC(=O)Nc1cc([N+](=O)[O-])ccc1OC	4.6*	-8.7	102.0	-2.3	x
COc1ccc(CCNC(=O)c2ccc(Br)cc2)cc1	0.0	-2.5	94.0	0.6	x
CCCCCCCCN1CN2Cc3cc(F)ccc3C2CS1(=O)=O (centres undefined)	x	x	x	3.5	x
SMILES	MsrA inh	bovine MsrA act	ABCB6 inh 2	SMARCA2 activ	ABCB6 blocker 1
COC(=O)C[C@H]1CC[C@H]2[C@H](COc3ccc(NS(=O)(=O)c4ccccc4C)cc3C(=O)N2C)O1	x	x	x	-4.7	x
COc1ccc(NC(=O)C2Cc3c(-c4cccc(NC(C)=O)c4)ccnc3O2)cc1 (centres undefined)	-0.7	-2.3	102.0	-0.8	103.0
Cc1ccc(C(=O)NCCc2ccccc2)cc1	x	-1.6	98.0	x	x
Cc1cccc(S(=O)(=O)NC(=O)C2(C)CCN2C(=O)Cc2ccccc2)c1 (centres undefined)	1.2	-0.3	99.0	-2.5	102.0
S=C(NCCCc1cnc[nH]1)NCCCN(Cc1ccc(Cl)cc1)c1ccc(Br)cn1	-0.4	-0.7	101.0	-4.8	x
CC(COc1ccc(CC#N)cc1)CN1CCC(C(O)(c2ccccc2)c2ccccc2)CC1 (centres undefined)	x	x	x	0.6	x
CC(=O)Nc1ccc(-c2ccnc3c2CC(C(=O)Nc2ccc4c(c2)OCO4)O3)cc1 (centres undefined)	-0.4	-4.6	101.0	-3.1	x
COC(=O)C1CCN(S(=O)(=O)c2c[nH]c(=O)[nH]c2=O)CC1	1.5	-2.1	94.0	-1.2	99.0
CCOc1ccc2nc(SCC(=O)N(C)C)[nH]c2c1	0.0	-0.2	95.0	7.9*	x
O=C(COc1ccccc1)N1CCN(C(=O)COc2ccccc2)CC1	x	-2.9	68.0*	x	99.0
O=C(Nc1cccc(Cl)c1)c1ccc(NCC2CCCO2)c([N+](=O)[O-])c1 (centres undefined)	0.9	-10.5	97.0	-2.4	x
O=S(=O)(c1ccc2nc(-c3ccccc3)[nH]c2c1)N1CCN(c2cccc(Cl)c2)CC1	0.0	-3.3	58.0*	0.4	101.0
CN(CCc1ccccc1)C(C(=O)Nc1ccc2c(c1)OCCO2)c1ccnc2ccccc12 (centres undefined)	-0.1	-1.9	97.0	-1.7	x
CC(C)(C)c1ccc(CC(=O)N2CCC2(C)C(=O)NS(=O)(=O)c2ccccc2C(F)(F)F)cc1 (centres undefined)	1.2	3.6	86.0	-2.6	100.0
COCc1cc(C)nc(SCC(=O)N2CCC(C)CC2)c1C#N	-0.5	5.3	58.0*	-3.0	102.0
O=C(/C=C/c1ccccc1)NCCOc1ccccc1	0.2	-8.2	100.0	7.8*	x
COc1ccccc1Cn1nnc2c(=O)[nH]c(C3CCN(C(=O)c4ccccc4Cl)CC3)nc21	0.1	3.0	99.0	-1.5	100.0
CCOCCCNC(=O)CCc1nnc2ccc(N3CCCCC3)nn12	x	-1.6	98.0	x	100.0
Cc1cccn2c(=O)c3cc(S(=O)(=O)c4ccccc4)c(=N)n(Cc4ccco4)c3nc12	0.4	-14.9	66.0*	1.7	104.0
Cc1cccc(NC(=O)c2cc(NC(=O)CCCC(=O)O)ccc2Cl)n1	-1.1	-5.1	53.0*	0.3	102.0
CC(C)OC(=O)/C(=C\c1ccc2c(c1)c1ccccc1n2C)NC(=O)c1ccccc1	1.9	-0.5	105.0	2.9	x
COC(=O)[C@]12C[C@H](CC(=O)NCc3cccc(C(F)(F)F)c3)C(=O)N(CCC3=CCCCC3)C1=C[C@H](C1CCCC1)O[C@@H]2C	x	x	x	-1.8	x
COC(=O)CCC(=O)Nc1cc(Cl)cc(Cl)c1	-1.5	-7.8	72.0*	3.3	100.0

From PubChem BioAssay
